Only some compounds are listed: those with a hit (about 2.4% of all), similar ones and a draw of the others.
D2 PAM-1: positive allosteric modulators of human D2 dopamine receptor | P14416 | DiscoveRx D2 beta-arrestin cells, luminescence, 90 min; 100% = 57 uM dopamine signal | potentiation, % (no concentration beside the values) | 0.23% of 360,000 active; in the data active = potentiation above about 50%; inconclusive = mostly about 30% to 49%
Target sequence (P14416 whole entry, looked up): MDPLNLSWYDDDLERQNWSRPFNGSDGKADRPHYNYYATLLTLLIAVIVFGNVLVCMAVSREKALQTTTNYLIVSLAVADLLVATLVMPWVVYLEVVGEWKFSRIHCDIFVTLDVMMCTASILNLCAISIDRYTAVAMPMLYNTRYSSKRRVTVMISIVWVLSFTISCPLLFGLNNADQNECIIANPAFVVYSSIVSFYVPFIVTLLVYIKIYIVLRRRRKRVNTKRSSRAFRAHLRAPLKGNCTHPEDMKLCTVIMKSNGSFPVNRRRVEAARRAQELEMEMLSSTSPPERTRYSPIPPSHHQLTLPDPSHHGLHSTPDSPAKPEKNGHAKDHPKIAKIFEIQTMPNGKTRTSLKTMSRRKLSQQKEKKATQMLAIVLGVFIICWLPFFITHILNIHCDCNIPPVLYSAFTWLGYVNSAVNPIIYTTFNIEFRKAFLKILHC
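D2 cells co-treated with compound plus 50 nM dopamine (EC20) for 90 min at 37 deg C to detect potentiation. Beta-arrestin recruitment was read as enzyme-fragment luminescence after 1 h at ambient temperature. Full response was set by 57 uM dopamine.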
D2 ag-1: D2 dopamine receptor (human) agonism; P14416; 0.53% of 340,000 active; AID 485358; HEK293 T-REx D2 cells, calcium flux agonist mode; activation, % at 2 µM;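 active = activation over 3 SD above normal in the single-dose calcium agonist read, cut at about 30% in these data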; note: 0% is about no effect
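Tetracycline-induced HEK293 T-REx cells with force-coupled D2 receptor, plated overnight at 30 C, loaded with no-wash calcium dye. After a 10 s baseline, compound was pin-added and calcium flux read kinetically for 180 s; calcium rises flagged agonists.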
D2 PAM-2: positive allosteric modulators of human D2 dopamine receptor; 0.34% of 340,000 active; potentiation, % at 10 µM; AID 485347; HEK293 T-REx D2, calcium flux, EC20 dopamine potentiation;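 active = potentiation over 3 SD above the plate norm, cut at about 30% in these data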; note: 0% is about no effect
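Using a no-wash calcium dye in inducible, force-coupled HEK293 Trex cells expressing D2, we tracked fluorescence each second for 180 s after compound, then for 180 s after EC20 dopamine to detect augmented signalling.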
D2 ag-2: human D2 receptor agonism in beta-arrestin assay; activation, % (no concentration beside the values); P14416; 0.084% of 360,000 active; DiscoveRx PathHunter D2 beta-arrestin, luminescence, 90 min; 100% = 57 uM dopamine signal; in the data active = activation above about 40%; inconclusive = between about 15% and that limit
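Agonist mode: compounds alone added to overnight-plated D2 PathHunter cells for 90 min at 37 C, with 57 uM final dopamine (EC100) defining full response. Beta-arrestin recruitment detected by chemiluminescent reagent, read after 1 h at ambient temperature.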
D2 antagonist: D2 dopamine receptor (human) antagonism | HEK293 TREx D2 cells, calcium flux, dopamine EC80 | inhibition, % at 10 µM | 2% of 340,000 active; in the data active = inhibition above about 30%; inactive = below that, where a call was filed; note: 0% is about no effect
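Dopamine at EC80 is the agonist stimulus; test compounds precede it by 180 s. Calcium flux read kinetically in a force-coupled, inducible HEK293 T-REx D2 cell line.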
D3 ag: confirmation of human D3 dopamine receptor agonists, beta-arrestin; shares compounds with D2 ag-1; DiscoveRx D3 beta-arrestin cells, luminescence, 90 min; Potency, µM (top dose mostly 76.9 µM), inactives show at the top dose activation, usual class: activators; 4% of 2,300 active; AID 720506;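 note: potency is the fitted concentration of half-maximal effect; 100% = dopamine control response; nearly all actives have a fitted effect of over 70% in size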
D2 ag-3: activates human D2 dopamine receptor in D3 counterscreen; 5.9% of 2,300 active; DiscoveRx PathHunter D2 beta-arrestin, luminescence, 90 min; response scale: percent relative to full dopamine signal; shares compounds with D2 ag-1; Potency, µM (highest dose often 76.9 µM), without a hit: at the highest dose activation, most hits filed as activators; note: potency is the fitted concentration of half-maximal effect; % of control where 0% means no effect; nearly all actives have a fitted effect of over 70% in size
An asterisk follows results filed as active; ! = not active in a repeat. Unless noted, calls come from the whole dose curve; as a rule, active = well fitted activation curve with a large enough effect; inconclusive = small, poorly fitted or top-dose-only effect; inactive = flat fitted curve, though single readings scatter.

What do the screens show for `NC[C@@H]1O[C@H](C23CC4CC(CC(C4)C2)C3)Cc2c1ccc(O)c2O`?
D2 PAM-1: inconclusive; D2 ag-1: 85*; D2 PAM-2: -25; D2 ag-2: 50*; D2 antagonist: 66*; D3 ag: 32µM*; D2 ag-3: 35µM*

Results for O=C(NCc1ccc2c(c1)OCO2)c1nc(Cn2cc(Br)cn2)no1 ?
D2 PAM-1: -4; D2 ag-2: 2; D3 ag: -1%; D2 ag-3: -3%

Results for N#CC1=C(N)NC(SCC(=O)Nc2ccc(Br)cc2)=C(C#N)C12CCCCC2 ?
D2 PAM-1: -36; D2 ag-1: 75*; D2 PAM-2: -18; D2 ag-2: -1; D2 antagonist: -41; D3 ag: 7%; D2 ag-3: 8%

Results for COC(=O)NCC(c1ccc2c(c1)OCO2)N1CCN(c2ccccc2)CC1 (configuration not stated) ?
D2 PAM-1: -19; D2 ag-1: 7; D2 PAM-2: 2; D2 ag-2: 1; D2 antagonist: -16

Results for COc1cccc(CN(C)C(=O)Cc2ccc(OC)c(S(=O)(=O)N3CCOCC3)c2)c1 ?
D2 PAM-1: -13; D2 ag-1: -1; D2 PAM-2: 3; D2 ag-2: -4; D2 antagonist: -4

What do the screens show for `Cc1cc(C)nc(/N=C(\N)Nc2ccc(CC(=O)OC(C)C)cc2)n1`?
D2 PAM-1: -26; D2 ag-1: 33*; D2 PAM-2: -9; D2 ag-2: 4; D2 antagonist: 59*; D3 ag: 4%; D2 ag-3: inconclusive

Results for CCOc1cc(/C=N/NC(=O)c2cccnc2)ccc1O ?
D2 PAM-1: 3; D2 ag-1: 0; D2 PAM-2: 4; D2 ag-2: -8; D2 antagonist: 31*

How did Clc1ccc(CN2CCN(c3ncccn3)CC2)cc1 do in these assays?
D2 PAM-1: 53*; D2 ag-1: 73*; D2 PAM-2: -17; D2 ag-2: 68*; D2 antagonist: 85*; D3 ag: inconclusive; D2 ag-3: 2.8µM*

What do the screens show for `COc1ccc(C(=O)Nc2cc(Cl)ccc2-n2cncn2)c(OC)c1OC`?
D2 PAM-1: 0; D2 ag-1: 2; D2 PAM-2: -4; D2 ag-2: 2; D2 antagonist: -12; D3 ag: 20%; D2 ag-3: 6%

How did Cn1nnnc1Sc1ncnc2scc(-c3cccs3)c12 do in these assays?
D2 ag-1: 0; D2 PAM-2: 31*; D2 antagonist: -6; D3 ag: -1%; D2 ag-3: -2%

What do the screens show for `COc1ccc2nc3ccccc3nc2c1NC(=O)c1ccc(Cl)cc1Cl`?
D2 PAM-1: -25; D2 ag-1: 29; D2 PAM-2: -3; D2 ag-2: -7; D2 antagonist: 6; D3 ag: -6%; D2 ag-3: 15%

What do the screens show for `CCOC(=O)N1CCC(NCCNC(=O)c2ccccc2)CC1`?
D2 PAM-1: -13; D2 ag-1: 66*!; D2 PAM-2: -13; D2 ag-2: 7; D2 antagonist: 51*; D3 ag: -2%; D2 ag-3: 7%

Results for COc1ccc(NC(=O)CCCc2ccccc2)c(OC)c1 ?
D2 PAM-1: 0; D2 ag-1: 0; D2 PAM-2: -3; D2 ag-2: -1; D2 antagonist: -8

How did O=C(Nc1ccc(C(=O)NCCCN2CCN(c3ccc(F)cc3)CC2)cc1)C1=CSCCO1 do in these assays?
D2 PAM-1: -52; D2 ag-1: 69*; D2 PAM-2: -25; D2 ag-2: 11; D2 antagonist: 69*; D3 ag: -14%; D2 ag-3: 25%

What do the screens show for `Cc1cccc(N(Cc2ccccc2)C(=O)C2CCN(C(=O)c3ccccc3C)CC2)c1`?
D2 PAM-1: -10; D2 ag-1: 0; D2 PAM-2: 0; D2 ag-2: 1; D2 antagonist: -55; D3 ag: -14%; D2 ag-3: 3%

How did Cc1ccc(CN=c2c([N+](=O)[O-])nn(-c3cccc(Cl)c3)n2O)cc1 do in these assays?
D2 PAM-1: inconclusive; D2 ag-1: -5; D2 PAM-2: 0; D2 ag-2: inconclusive; D2 antagonist: 3

How did CCCCN1C(=O)C(O)(CC(=O)c2ccc(C(C)(C)C)cc2)c2ccccc21 (configuration not stated) do in these assays?
D2 PAM-2: 16

Results for CN(C)S(=O)(=O)c1ccc(NC(=O)/C=C/c2ccccc2Cl)cc1 ?
D2 PAM-1: -13; D2 ag-1: 14; D2 PAM-2: 18; D2 ag-2: inconclusive; D2 antagonist: 13; D3 ag: inconclusive; D2 ag-3: 15%

Results for C[C@H](CO)N1C[C@H](C)[C@@H](CN(C)C(=O)Nc2ccc(C(F)(F)F)cc2)Oc2ccc(NC(=O)C3CCCCC3)cc2C1=O ?
D2 ag-2: -1

How did Clc1ccc(CN2CCN(c3ncccn3)CC2)c(Cl)c1 do in these assays?
D2 PAM-1: 59*; D2 ag-1: 76*; D2 PAM-2: -24; D2 ag-2: 79*; D2 antagonist: 90*; D3 ag: inconclusive; D2 ag-3: 28µM*

What do the screens show for `Cc1onc(-c2c(Cl)cccc2Cl)c1C(=O)N1CCc2ccccc2C1`?
D2 PAM-1: -8; D2 ag-1: 72*; D2 PAM-2: -11; D2 ag-2: -2; D2 antagonist: 0; D3 ag: -2%; D2 ag-3: -1%

Results for O=C(Nc1cccc(S(=O)(=O)NC2=NCCC2)c1)c1cc(F)c(F)c(F)c1F ?
D2 PAM-1: -20; D2 ag-1: 0; D2 PAM-2: 1; D2 ag-2: -1; D2 antagonist: 11

What do the screens show for `Cc1c(-c2nsc(NC(=O)c3cccs3)n2)nnn1-c1ccc(Br)cc1`?
D2 ag-1: 0; D2 PAM-2: 2

Results for CC1(C)O[C@@H]2[C@H](O1)[C@@H](CO)O[C@H]2n1cnc2c(=O)[nH]cnc21 ?
D2 PAM-1: 0; D2 ag-1: -1; D2 PAM-2: -2; D2 ag-2: -2; D2 antagonist: -9; D3 ag: -3%; D2 ag-3: -2%

What do the screens show for `CCc1ccc(OCC(O)CN2CCN(c3ccccn3)CC2)cc1` (configuration not stated)?
D2 PAM-1: 6; D2 ag-1: 80*; D2 PAM-2: -36; D2 ag-2: inconclusive; D2 antagonist: -4; D3 ag: inconclusive; D2 ag-3: inconclusive

What do the screens show for `CCOC(=O)/C=C/[C@H]1CC(c2ccccc2)(c2ccccc2)CO1`?
D2 PAM-1: 2; D2 ag-1: -1; D2 PAM-2: 4; D2 ag-2: -1; D2 antagonist: -3; D3 ag: -3%; D2 ag-3: -1%

How did CC(OC(=O)c1ccc(-n2cnnn2)cc1)C(=O)Nc1ccccc1[N+](=O)[O-] (configuration not stated) do in these assays?
D2 PAM-1: 23; D2 ag-1: 0; D2 PAM-2: 10; D2 ag-2: 2; D2 antagonist: 16; D3 ag: 11%; D2 ag-3: 25%
